Reference: PubChem BioAssay (EPA / NIEHS)
Active and inactive are the calls of the source. Rule for the calls: active = hit-call score of the fitted dose curve at least 0.9, where 1 is the maximum; inactive = score below 0.9.

Legend:
Conditions in all cases: mRNA level, 48 h; actives raise or lower the signal
BCL2L11 (gene 10018) = experiment: LTEA_HepaRG_BCL2L11: Life Technologies and Expression Analysis (LTEA) Assay for Bcl-2 (BCL2L11) gene using HepaRG (AID 2283473)
Method in brief: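 Human hepatic HepaRG cultures are treated 48 h with test chemicals (maximum 100 uM, 0.5% DMSO vehicle). Expression of BCL2L11 is measured by qRT-PCR against ACTB, GAPDH and POLR2A, with activity in either direction scored relative to vehicle.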

[1] = read-out: Apolipoprotein A-V (APOA5) gene, APOA5 (gene 116519); experiment: LTEA_HepaRG_APOA5: Life Technologies and Expression Analysis (LTEA) Assay for Apolipoprotein A-V (APOA5) gene using HepaRG (AID 2283474)
Method in brief: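 Concentration-response of APOA5 expression in HepaRG: eight half-log doses to 100 uM, 48 h, qRT-PCR normalized to ACTB/GAPDH/POLR2A, bidirectional fitting with 0.5% DMSO as baseline.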

[2] = read-out: Bcl-2 (BID) gene, BID (gene 637); experiment: LTEA_HepaRG_BID: Life Technologies and Expression Analysis (LTEA) Assay for Bcl-2 (BID) gene using HepaRG (AID 2283476)
Method in brief: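 Duplicate 48 h treatments of HepaRG cells in serum-free induction medium spanned 100 uM downward in half-log steps, 0.5% DMSO. Transcript change quantified by qRT-PCR against three housekeeping genes, fitted up or down versus DMSO.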

Caspase-3 (Homo sapiens) = Caspase-3 (Homo sapiens) (UniProt P42574); experiment: LTEA_HepaRG_CASP3: Life Technologies and Expression Analysis (LTEA) Assay for cysteine-aspartic acid protease (CASP3) using HepaRG (AID 2283477)
Method in brief: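 Transcript-level assay: CASP3 mRNA in human HepaRG after 48 h treatment, eight half-log concentrations from 100 uM in 0.5% DMSO, quantified by qRT-PCR.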

[3] = read-out: Cytochrome P450 (CYP24A1), CYP24A1 (gene 1591); experiment: LTEA_HepaRG_CYP24A1: Life Technologies and Expression Analysis (LTEA) Assay for Cytochrome P450 (CYP24A1) using HepaRG (AID 2283478)
Method in brief: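 Gene expression of CYP24A1 by TaqMan qRT-PCR in HepaRG after 48 h treatment, highest concentration 100 uM; activity fitted in both directions relative to DMSO vehicle.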

[4] = read-out: Cytochrome P450 (CYP1A2), CYP1A2 (gene 1544); experiment: LTEA_HepaRG_CYP1A2: Life Technologies and Expression Analysis (LTEA) Assay for Cytochrome P450 (CYP1A2) using HepaRG (AID 2283479)
Method in brief: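 In duplicate wells, HepaRG cultures maintained in 0.5% DMSO were treated 48 h across an 8-point, half-log series topping at 100 uM; phenobarbital (1 mM) served as induction control. Expression was read by qRT-PCR.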

[5] = read-out: cysteine-aspartic acid protease (CASP8), CASP8 (gene 841); experiment: LTEA_HepaRG_CASP8: Life Technologies and Expression Analysis (LTEA) Assay for cysteine-aspartic acid protease (CASP8) using HepaRG (AID 2283480)
Method in brief: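 CASP8 transcript measured by TaqMan qRT-PCR with ACTB/GAPDH/POLR2A normalization, after 48 h chemical exposure of HepaRG cells in serum-free induction medium. Eight concentrations, top 100 uM, half-log steps, 0.5% DMSO vehicle; fits in both directions versus DMSO.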

[6] = read-out: Cytochrome P450 (CYP2B6), CYP2B6 (gene 1555); experiment: LTEA_HepaRG_CYP2B6: Life Technologies and Expression Analysis (LTEA) Assay for Cytochrome P450 (CYP2B6) using HepaRG (AID 2283481)
Method in brief: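 Human HepaRG, 48 h dosing, 0.5% DMSO vehicle, top dose 100 uM. CYP2B6 transcript by qRT-PCR, housekeeping-normalized, bidirectional curve fit.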

[7] = read-out: Cytochrome P450 2C19 (Homo sapiens) (UniProt P33261); experiment: LTEA_HepaRG_CYP2C19: Life Technologies and Expression Analysis (LTEA) Assay for CYP2C19 using HepaRG (AID 2283482)
Method in brief: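 Endpoint: CYP2C19 mRNA change, bidirectional fit vs 0.5% DMSO. Cells: HepaRG, 48 h exposure, eight-point series topping at 100 uM. Quantitation: qRT-PCR normalized to ACTB, GAPDH, POLR2A.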

CYP2C8 (gene 1558) = experiment: LTEA_HepaRG_CYP2C8: Life Technologies and Expression Analysis (LTEA) Assay for CYP2C8 using HepaRG (AID 2283483)
Method in brief: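 CYP2C8 expression measured by TaqMan qRT-PCR and normalized to three housekeeping genes. HepaRG cultures were treated for 48 h with an eight-point half-log series topping at 100 uM, vehicle 0.5% DMSO, duplicates; fitted both directions against DMSO.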

CYP2C9 (gene 1559) = experiment: LTEA_HepaRG_CYP2C9: Life Technologies and Expression Analysis (LTEA) Assay for CYP2C9 using HepaRG (AID 2283484)
Method in brief: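 CYP2C9 transcript level, quantified by TaqMan qRT-PCR against three housekeeping genes, was fitted bidirectionally relative to 0.5% DMSO. HepaRG cultures were treated 48 h, in duplicate, at eight half-log concentrations topping at 100 uM.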

CYP2E1 (gene 1571) = experiment: LTEA_HepaRG_CYP2E1: Life Technologies and Expression Analysis (LTEA) Assay for CYP2E1 using HepaRG (AID 2283485)
Method in brief: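 CYP2E1 transcript measured by Fluidigm qRT-PCR against three housekeeping genes in human HepaRG cells treated 48 h (top 100 uM, half-log steps, 0.5% DMSO vehicle). Gain or loss fitted relative to DMSO baseline.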

CYP4A11 (gene 1579) = experiment: LTEA_HepaRG_CYP4A11: Life Technologies and Expression Analysis (LTEA) Assay for CYP4A11 using HepaRG (AID 2283486)
Method in brief: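 Human hepatic HepaRG cultures receive duplicate 48 h exposures across a concentration-response series topping at 100 uM. Expression changes in CYP4A11 are measured by qRT-PCR relative to DMSO controls.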

[8] = read-out: Cytochrome P450 3A4 (Homo sapiens) (UniProt P08684); experiment: LTEA_HepaRG_CYP3A4: Life Technologies and Expression Analysis (LTEA) Assay for CYP3A4 using HepaRG (AID 2283487)
Method in brief: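 HepaRG, 48 h exposure, 8-pt CRC from 100 uM (half-log), 0.5% DMSO, duplicates; serum-free induction medium. Readout: CYP3A4 mRNA, qRT-PCR, ACTB/GAPDH/POLR2A normalization. Bidirectional fit vs DMSO.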

[9] = read-out: DNA damage-inducible transcript 3 (DDIT3), DDIT3 (gene 1649); experiment: LTEA_HepaRG_DDIT3: Life Technologies and Expression Analysis (LTEA) Assay for DNA damage-inducible transcript 3 (DDIT3) using HepaRG (AID 2283488)
Method in brief: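 DDIT3 transcript was quantified by qRT-PCR with ACTB/GAPDH/POLR2A normalization after 48 h chemical treatment of differentiated HepaRG cells in 0.5% DMSO. Dosing was eight-point, half-log, top 100 uM, duplicate wells. Curves fitted bidirectionally versus DMSO.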

[10] = read-out: Pro-epidermal growth factor (Homo sapiens) (UniProt P01133); experiment: LTEA_HepaRG_EGF: Life Technologies and Expression Analysis (LTEA) Assay for Epidermal growth factor (EGF) using HepaRG (AID 2283489)
Method in brief: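 Concentration-response mRNA assay: HepaRG cells dosed 48 h (max 100 uM, 0.5% DMSO), EGF measured by qRT-PCR and normalized to ACTB/GAPDH/POLR2A.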

[11] = read-out: Early growth response protein 1 (EGR1) transcription factor, EGR1 (gene 1958); experiment: LTEA_HepaRG_EGR1: Life Technologies and Expression Analysis (LTEA) Assay for Early growth response protein 1 (EGR1) transcription factor using HepaRG (AID 2283490)
Method in brief: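 EGR1 transcript levels quantified by qRT-PCR (Fluidigm arrays) against three housekeeping genes after 48 h chemical exposure of HepaRG cells. Eight-point half-log series topping at 100 uM, 0.5% DMSO vehicle, analyzed for gain or loss.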

[12] = read-out: Ezrin (EZR), EZR (gene 7430); experiment: LTEA_HepaRG_EZR: Life Technologies and Expression Analysis (LTEA) Assay for Ezrin (EZR) using HepaRG (AID 2283491)
Method in brief: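 Read-out is EZR transcript level by qRT-PCR, normalized to three housekeeping genes and fitted bidirectionally against the DMSO control. Human HepaRG cells received test chemicals for 48 h at eight half-log concentrations up to 100 uM in 0.5% DMSO.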

[13] = read-out: Cytochrome P450 3A7 (Homo sapiens) (UniProt P24462); experiment: LTEA_HepaRG_CYP3A7: Life Technologies and Expression Analysis (LTEA) Assay for CYP3A7 using HepaRG (AID 2283492)
Method in brief: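 qRT-PCR of CYP3A7 in HepaRG lysates after 48 h treatment; concentration-response (8 points, max 100 uM) analysed bidirectionally relative to 0.5% DMSO controls.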

[14] = read-out: Apoptosis regulator Bcl-2 (Homo sapiens) (UniProt P10415); experiment: LTEA_HepaRG_BCL2: Life Technologies and Expression Analysis (LTEA) Assay for Bcl-2 gene using HepaRG (AID 2283475)
Method in brief: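 qRT-PCR of BCL2 transcript, normalized to three housekeeping genes (ACTB, GAPDH, POLR2A), after 48 h chemical exposure of HepaRG cells; concentrations top 100 uM with half-log dilutions, 0.5% DMSO vehicle, duplicates; changes up or down fitted relative to vehicle.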

Measured: AC50

Cytochrome P450 3A4 (Homo sapiens), sequence (P08684 whole entry, looked up): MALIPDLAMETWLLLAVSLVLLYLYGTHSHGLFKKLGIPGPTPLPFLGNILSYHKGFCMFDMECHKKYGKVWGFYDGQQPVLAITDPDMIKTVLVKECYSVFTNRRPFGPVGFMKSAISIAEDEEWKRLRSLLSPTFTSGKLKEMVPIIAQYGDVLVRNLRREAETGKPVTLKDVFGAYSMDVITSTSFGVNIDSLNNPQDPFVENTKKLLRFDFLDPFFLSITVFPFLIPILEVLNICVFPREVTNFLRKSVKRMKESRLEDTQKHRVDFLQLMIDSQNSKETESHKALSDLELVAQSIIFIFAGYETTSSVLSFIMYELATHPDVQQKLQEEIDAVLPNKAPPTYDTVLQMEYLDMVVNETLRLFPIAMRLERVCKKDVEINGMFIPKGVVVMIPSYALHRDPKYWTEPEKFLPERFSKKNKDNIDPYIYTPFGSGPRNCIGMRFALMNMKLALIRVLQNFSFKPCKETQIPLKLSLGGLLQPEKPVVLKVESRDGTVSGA
Cytochrome P450 3A7 (Homo sapiens), sequence (P24462 whole entry, looked up): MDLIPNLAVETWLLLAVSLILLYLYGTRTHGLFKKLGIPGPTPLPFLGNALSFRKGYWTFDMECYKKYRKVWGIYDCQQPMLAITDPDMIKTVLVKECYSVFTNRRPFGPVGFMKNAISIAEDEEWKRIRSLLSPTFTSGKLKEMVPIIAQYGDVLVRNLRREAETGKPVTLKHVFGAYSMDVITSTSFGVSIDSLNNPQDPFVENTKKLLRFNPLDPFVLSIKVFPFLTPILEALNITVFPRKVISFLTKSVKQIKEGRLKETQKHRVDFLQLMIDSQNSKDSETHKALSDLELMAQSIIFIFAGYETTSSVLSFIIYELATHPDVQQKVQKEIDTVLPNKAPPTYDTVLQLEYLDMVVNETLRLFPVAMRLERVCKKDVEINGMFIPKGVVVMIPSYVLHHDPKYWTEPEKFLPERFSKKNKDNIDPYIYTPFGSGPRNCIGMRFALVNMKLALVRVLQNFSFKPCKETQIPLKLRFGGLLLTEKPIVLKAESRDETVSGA
Caspase-3 (Homo sapiens), sequence (P42574 whole entry, looked up): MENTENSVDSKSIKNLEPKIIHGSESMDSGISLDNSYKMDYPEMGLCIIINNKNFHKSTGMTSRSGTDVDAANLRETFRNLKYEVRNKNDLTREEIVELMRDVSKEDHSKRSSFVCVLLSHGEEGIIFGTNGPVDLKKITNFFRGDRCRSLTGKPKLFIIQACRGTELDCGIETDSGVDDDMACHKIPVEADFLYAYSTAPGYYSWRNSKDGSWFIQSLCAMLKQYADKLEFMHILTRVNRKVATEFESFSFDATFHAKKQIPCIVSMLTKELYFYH
Cytochrome P450 2C19 (Homo sapiens), sequence (P33261 whole entry, looked up): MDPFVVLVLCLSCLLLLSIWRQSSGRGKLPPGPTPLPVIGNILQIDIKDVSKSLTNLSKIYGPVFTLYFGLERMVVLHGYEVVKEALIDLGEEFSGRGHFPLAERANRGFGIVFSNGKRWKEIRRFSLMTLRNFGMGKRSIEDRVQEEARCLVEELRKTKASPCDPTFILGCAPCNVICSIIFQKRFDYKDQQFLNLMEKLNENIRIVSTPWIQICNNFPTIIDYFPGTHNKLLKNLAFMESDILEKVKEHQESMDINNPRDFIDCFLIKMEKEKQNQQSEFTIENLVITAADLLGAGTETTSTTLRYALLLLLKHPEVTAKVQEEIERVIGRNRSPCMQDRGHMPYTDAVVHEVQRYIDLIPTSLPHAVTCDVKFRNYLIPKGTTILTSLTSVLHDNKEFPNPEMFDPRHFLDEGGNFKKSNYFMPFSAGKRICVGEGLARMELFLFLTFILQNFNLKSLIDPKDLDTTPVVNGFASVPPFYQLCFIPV
Apoptosis regulator Bcl-2 (Homo sapiens), sequence (P10415 whole entry, looked up): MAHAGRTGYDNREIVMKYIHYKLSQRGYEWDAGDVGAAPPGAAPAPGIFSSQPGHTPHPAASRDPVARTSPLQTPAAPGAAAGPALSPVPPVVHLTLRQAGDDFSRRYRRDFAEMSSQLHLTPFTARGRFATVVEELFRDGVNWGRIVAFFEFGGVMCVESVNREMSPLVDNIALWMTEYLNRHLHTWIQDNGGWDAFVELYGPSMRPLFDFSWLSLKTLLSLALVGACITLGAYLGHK

C[C@@H](Oc1ccc(CNC(=O)c2cccnc2Oc2ccc3c(c2)OCO3)c(F)c1)C(=O)O
active: CYP4A11 (gene 1579) 28.5 µM
not listed: [14]
inactive: all other assays above

O=S(=O)(O)c1ccc(N=Nc2c(O)ccc3cc(S(=O)(=O)O)ccc23)cc1
active: [6] 22.9 µM
not listed: [4] | [14]
inactive: all other assays above

c1ccc2cc3ccccc3cc2c1
active: [6] 13.2 µM | CYP2E1 (gene 1571) 50 µM | [13] 13.2 µM
not listed: [4]
inactive: all other assays above

NC(N)=O
not listed: [1]
inactive: all other assays above

CC(C)c1nnc2ccc(-c3ocnc3-c3cc(F)ccc3F)cn12
active: [1] 56.3 µM | [6] 0.619 µM | [7] 91.6 µM | CYP2C8 (gene 1558) 82.6 µM | CYP2C9 (gene 1559) 71.7 µM | CYP2E1 (gene 1571) 22.2 µM | CYP4A11 (gene 1579) 33.6 µM | [8] 1.42 µM | [9] 80.1 µM | [11] 12.3 µM | [12] 2.38 µM | [13] 81.6 µM
inactive: BCL2L11 (gene 10018) | [2] | Caspase-3 (Homo sapiens) | [3] | [4] | [5] | [10]

CC(C)CC(C)O (configuration not stated)
not listed: [4] | [14]
inactive: all other assays above
